Our source for the growth values is PubChem BioAssay (NCI).

The panel holds about 83,000 compounds, 20% with a hit somewhere; the sample as a whole holds those more often.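 Percent growth is the endpoint: 0 to 100 indicates growth inhibition (40 means 60% inhibition), 0 means no net growth, and negative values indicate cell death.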 Values without a mark were called inactive. Activity calls are given as the source filed them. Rule for the calls: active = growth percent below 10; inactive = the rest.

Among the test systems are RPMI-8226 leukemia; OVCAR-8 ovarian; OVCAR-5 ovarian; OVCAR-4 ovarian; SK-OV-3 ovarian; IGROV1 ovarian; OVCAR-3 ovarian; HS 578T breast; NCI/ADR-RES ovarian; T-47D breast.
What all share (assay): NCI-60 one-dose screen, 48 h (100 = growth as untreated, 0 = no growth, -100 = all killed)
Holding throughout (conditions): 10 µM unless noted

With `O=C1c2ccccc2C(=O)c2c1oc1c2c(=O)[nH]c2ccc(Cl)cc21`, the growth in the experiment with RPMI-8226 leukemia was 4.83% (active); with OVCAR-8 ovarian it was -27.5% (active); in the experiment on OVCAR-5 ovarian, 52.7%; in the experiment with OVCAR-4 ovarian, -42% (active); in the experiment on SK-OV-3 ovarian, 1.64% (active); with IGROV1 ovarian it was -3.63% (active). Also, the growth in the experiment with OVCAR-3 ovarian was -68.4% (active); in the experiment on HS 578T breast, -7.55% (active); in the experiment on NCI/ADR-RES ovarian, 22.3%; in the experiment with T-47D breast, -58.1% (active).

For the compound `CC(C)CSc1nc(Nc2ccccc2)c(C#N)c(-c2ccc(F)cc2)n1`, the growth in the experiment with RPMI-8226 leukemia was 21.6%; with OVCAR-8 ovarian, 29.4%; in the experiment with OVCAR-5 ovarian, 40.8%; in the experiment with OVCAR-4 ovarian it was -81.3% (active); in the experiment with SK-OV-3 ovarian it was 46.8%; in the experiment on IGROV1 ovarian, 1.71% (active). The growth in the experiment with OVCAR-3 ovarian was -33.2% (active); in the experiment on HS 578T breast, 14.6%; in the experiment on NCI/ADR-RES ovarian it was 41.1%; in the experiment with T-47D breast, 29.1%.

Regarding `CC(=O)[C@@H]1CC[C@]2(C(=O)O)CC[C@]3(C)[C@H](CC[C@@H]4[C@@]5(C)Cc6c([nH]c7ccccc67)C(C)(C)[C@@H]5CC[C@]43C)[C@@H]12`, the growth in the experiment on RPMI-8226 leukemia is 43.2%; with OVCAR-8 ovarian it was 62.7%; in the experiment on OVCAR-5 ovarian, 101%; with OVCAR-4 ovarian it was 65.7%; with SK-OV-3 ovarian, 86.6%; in the experiment on IGROV1 ovarian it was 86.8%. The growth in the experiment with OVCAR-3 ovarian is 54.1%; in the experiment on HS 578T breast it was 73.2%; with NCI/ADR-RES ovarian, 67.6%; in the experiment with T-47D breast, 65.5%.

On to `COc1cccc2c1-c1ccccc1C2=O`, for which the growth in the experiment on RPMI-8226 leukemia is 14.9%; with OVCAR-8 ovarian, 21.5%; in the experiment on OVCAR-5 ovarian it was 65.6%; with OVCAR-4 ovarian, 56.5%; in the experiment with SK-OV-3 ovarian it was 30.6%; in the experiment on IGROV1 ovarian, 33.3%. Also, the growth is -26.4% (active) in the experiment with OVCAR-3 ovarian, 19.6% with HS 578T breast, 8.62% (active) in the experiment with NCI/ADR-RES ovarian and 33.2% with T-47D breast.

Turning to `CC(C)NS(=O)(=O)c1cccc(-c2ccc3c4c(n(CCCN(C)C)c(=O)c3c2)-c2ccccc2C4=O)c1`, the growth is 80.9% in the experiment on RPMI-8226 leukemia; 76.4% with OVCAR-8 ovarian; 117% in the experiment on OVCAR-5 ovarian; 101% in the experiment on OVCAR-4 ovarian; 104% with SK-OV-3 ovarian; 90% in the experiment on IGROV1 ovarian. Further, the growth in the experiment with OVCAR-3 ovarian is 110%; in the experiment on HS 578T breast it was 99.8%; in the experiment on NCI/ADR-RES ovarian it was 103%; with T-47D breast, 97.1%.

`CC1=C/C(=N\N=C2/C=C(C)CC(C)(C)C2)CC(C)(C)C1`: the growth was 102% in the experiment with RPMI-8226 leukemia; 95.2% in the experiment on OVCAR-8 ovarian; 107% with OVCAR-5 ovarian; 106% with OVCAR-4 ovarian; 97% in the experiment on SK-OV-3 ovarian; 103% in the experiment on IGROV1 ovarian. In addition, the growth was 112% with OVCAR-3 ovarian, 103% in the experiment with HS 578T breast, 104% in the experiment on NCI/ADR-RES ovarian and 97.3% with T-47D breast.

Turning to `Cc1cccc(C)c1Nc1nnc(-c2ccc(F)cc2)o1`, the growth was 109% with RPMI-8226 leukemia; 109% in the experiment with OVCAR-8 ovarian; 93.9% in the experiment on OVCAR-5 ovarian; 103% with OVCAR-4 ovarian; 102% in the experiment with SK-OV-3 ovarian; 97.9% in the experiment on IGROV1 ovarian. Also, the growth was 93.6% in the experiment with OVCAR-3 ovarian, 108% with HS 578T breast, 97.8% in the experiment on NCI/ADR-RES ovarian and 110% in the experiment on T-47D breast.

As to `C1=CC2=CC=C3C=CC=C4C(c5nc6c7ccccc7c7ccccc7c6[nH]5)=CC(=C1)C2C34` (stereo not given), the growth is 89.5% in the experiment with RPMI-8226 leukemia; 97.7% in the experiment on OVCAR-8 ovarian; 115% in the experiment on OVCAR-5 ovarian; 119% in the experiment with OVCAR-4 ovarian; 93.9% with SK-OV-3 ovarian; 86.8% with IGROV1 ovarian. Further, the growth in the experiment with OVCAR-3 ovarian is 93.4%; in the experiment on HS 578T breast, 93.9%; with NCI/ADR-RES ovarian, 92.9%; in the experiment on T-47D breast, 60%.

Take `O=C1Nc2ccc(Cl)cc2/C1=N/c1nc(-c2ccc(F)cc2)cs1`: the growth in the experiment with RPMI-8226 leukemia is 8.37% (active); in the experiment with OVCAR-8 ovarian it was 45.3%; in the experiment on OVCAR-5 ovarian, 75%; in the experiment with OVCAR-4 ovarian, 32.2%; with SK-OV-3 ovarian, 56.4%; with IGROV1 ovarian it was 25.6%. Besides, the growth was 39.2% with OVCAR-3 ovarian, 38.5% in the experiment with HS 578T breast, 79.8% in the experiment with NCI/ADR-RES ovarian and 25.3% in the experiment on T-47D breast.

As for `COC(=O)/C=C/c1cc(OC(C)=O)c2c(c1)C(C(=O)OC)C(c1ccc(OC(C)=O)c(OC(C)=O)c1)O2` (stereo not given), the growth was 11.1% in the experiment on RPMI-8226 leukemia; -12.5% (active) in the experiment with OVCAR-8 ovarian; 50.5% in the experiment with OVCAR-5 ovarian; 49.5% with OVCAR-4 ovarian; 18.8% with SK-OV-3 ovarian; 20.1% in the experiment on IGROV1 ovarian. In addition, the growth in the experiment on OVCAR-3 ovarian was 3.01% (active); in the experiment on HS 578T breast, 41.1%; in the experiment with NCI/ADR-RES ovarian, 6.1% (active); in the experiment with T-47D breast, 49.3%.

Take `C=C1C(=O)O[C@H]2[C@H]1CC/C(COC(=O)CCCCC(=O)OC/C1=C/CC[C@@]3(C)O[C@H]3[C@H]3OC(=O)C(=C)[C@@H]3CC1)=C\CC[C@@]1(C)O[C@@H]21`: the growth in the experiment with RPMI-8226 leukemia was 5.66% (active); in the experiment with OVCAR-8 ovarian it was 49.7%; with OVCAR-5 ovarian it was 115%; in the experiment on OVCAR-4 ovarian, 82.3%; in the experiment with SK-OV-3 ovarian it was 85.6%; with IGROV1 ovarian it was 39.4%. Besides, the growth in the experiment with OVCAR-3 ovarian was 18.6%; in the experiment on HS 578T breast it was 82.7%; in the experiment on NCI/ADR-RES ovarian, 87.5%; with T-47D breast, 38.6%.

As to `COc1ccc2c(c1)/C(=C1\S/C(=N/c3nnc(C)s3)NC1=O)C(=O)N2Cc1ccc(Cl)cc1`, the growth with RPMI-8226 leukemia is 40.3%; in the experiment with OVCAR-8 ovarian it was 52.2%; in the experiment with OVCAR-5 ovarian it was 90.5%; in the experiment with OVCAR-4 ovarian, 44.7%; in the experiment with SK-OV-3 ovarian, 70%; in the experiment on IGROV1 ovarian, 41.9%. The growth in the experiment on OVCAR-3 ovarian was 42.2%; in the experiment with HS 578T breast it was 55.1%; in the experiment on NCI/ADR-RES ovarian it was 32%; in the experiment with T-47D breast, 42%.

Consider `CN1CC=C(c2cc(NC(=O)Nc3ccc(Oc4ccnc(NC(=O)C5CC5)c4)c(F)c3)cc(C(F)(F)F)c2)CC1`, for which the growth in the experiment with RPMI-8226 leukemia was -28% (active); in the experiment on OVCAR-8 ovarian it was -2.13% (active); in the experiment on OVCAR-5 ovarian, 7.5% (active); in the experiment on OVCAR-4 ovarian, 3.24% (active); with SK-OV-3 ovarian it was 17.1%; in the experiment on IGROV1 ovarian, 2.9% (active). Further, the growth in the experiment with OVCAR-3 ovarian is 8.26% (active); in the experiment with HS 578T breast, -17.3% (active); in the experiment on NCI/ADR-RES ovarian, 44.7%; in the experiment on T-47D breast, -0.194% (active).

Regarding `Nc1c(C(=O)Nc2ccccn2)sc2nc3c(cc12)CCCCC3`, the growth is 11.4% with RPMI-8226 leukemia; 19.1% with OVCAR-8 ovarian; 39.6% in the experiment with OVCAR-5 ovarian; 53.5% with OVCAR-4 ovarian; 36.2% in the experiment with SK-OV-3 ovarian; 44.9% in the experiment with IGROV1 ovarian. Moreover, the growth with OVCAR-3 ovarian is -3.52% (active); with HS 578T breast, 30.5%; with NCI/ADR-RES ovarian, 9.19% (active); in the experiment on T-47D breast it was 36.4%.
